Hsp70 act: Hsp70 transcriptional activators, primary screen, cell-based, HeLa, Hsp70 promoter luciferase, luminescence, 10 µM; AID 1203, 2008; HeLa Hsp70 promoter luciferase reporter; scaled: vehicle 0, proteasome-inhibitor control 100%; 200,000 compounds, 0.04% hits; activation, % at 10 µM;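 active = activation above the mean across all tested compounds plus 3 SD, cutoff set per campaign, cut at about 5.5% in these data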;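 note: 100% = MG132 at 30 µM as the positive control and 0% = DMSO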
NALP1 inh: NALP1 inflammasome inhibitors in reconstituted yeast, colorimetric, S. cerevisiae, triplicate retest | S. cerevisiae NALP1/ASC/caspase-1 growth, X-gal OD620, 72 h | inhibition, % at 10 µM | 280,000 compounds, 0.61% hits | AID 2071, 2009; in the data active = inhibition mostly above about 24%, no sharp cut-off; inactive = mostly below about 32%
p-CIP stab down: p/CIP-EGFP fusion destabilizers, primary screen, fluorescence, F442A cells; Q05BA5; 16 h; decrease of EGFP signal, % at 10 µM; 290,000 compounds, 0.01% hits;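 active = EGFP signal decrease of at least 30% at 10 µM or well 3 SD below plate mean, unless failing retest; inactive = the rest, including hits failing retest or dose response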
Target sequence (Q05BA5 1-1403): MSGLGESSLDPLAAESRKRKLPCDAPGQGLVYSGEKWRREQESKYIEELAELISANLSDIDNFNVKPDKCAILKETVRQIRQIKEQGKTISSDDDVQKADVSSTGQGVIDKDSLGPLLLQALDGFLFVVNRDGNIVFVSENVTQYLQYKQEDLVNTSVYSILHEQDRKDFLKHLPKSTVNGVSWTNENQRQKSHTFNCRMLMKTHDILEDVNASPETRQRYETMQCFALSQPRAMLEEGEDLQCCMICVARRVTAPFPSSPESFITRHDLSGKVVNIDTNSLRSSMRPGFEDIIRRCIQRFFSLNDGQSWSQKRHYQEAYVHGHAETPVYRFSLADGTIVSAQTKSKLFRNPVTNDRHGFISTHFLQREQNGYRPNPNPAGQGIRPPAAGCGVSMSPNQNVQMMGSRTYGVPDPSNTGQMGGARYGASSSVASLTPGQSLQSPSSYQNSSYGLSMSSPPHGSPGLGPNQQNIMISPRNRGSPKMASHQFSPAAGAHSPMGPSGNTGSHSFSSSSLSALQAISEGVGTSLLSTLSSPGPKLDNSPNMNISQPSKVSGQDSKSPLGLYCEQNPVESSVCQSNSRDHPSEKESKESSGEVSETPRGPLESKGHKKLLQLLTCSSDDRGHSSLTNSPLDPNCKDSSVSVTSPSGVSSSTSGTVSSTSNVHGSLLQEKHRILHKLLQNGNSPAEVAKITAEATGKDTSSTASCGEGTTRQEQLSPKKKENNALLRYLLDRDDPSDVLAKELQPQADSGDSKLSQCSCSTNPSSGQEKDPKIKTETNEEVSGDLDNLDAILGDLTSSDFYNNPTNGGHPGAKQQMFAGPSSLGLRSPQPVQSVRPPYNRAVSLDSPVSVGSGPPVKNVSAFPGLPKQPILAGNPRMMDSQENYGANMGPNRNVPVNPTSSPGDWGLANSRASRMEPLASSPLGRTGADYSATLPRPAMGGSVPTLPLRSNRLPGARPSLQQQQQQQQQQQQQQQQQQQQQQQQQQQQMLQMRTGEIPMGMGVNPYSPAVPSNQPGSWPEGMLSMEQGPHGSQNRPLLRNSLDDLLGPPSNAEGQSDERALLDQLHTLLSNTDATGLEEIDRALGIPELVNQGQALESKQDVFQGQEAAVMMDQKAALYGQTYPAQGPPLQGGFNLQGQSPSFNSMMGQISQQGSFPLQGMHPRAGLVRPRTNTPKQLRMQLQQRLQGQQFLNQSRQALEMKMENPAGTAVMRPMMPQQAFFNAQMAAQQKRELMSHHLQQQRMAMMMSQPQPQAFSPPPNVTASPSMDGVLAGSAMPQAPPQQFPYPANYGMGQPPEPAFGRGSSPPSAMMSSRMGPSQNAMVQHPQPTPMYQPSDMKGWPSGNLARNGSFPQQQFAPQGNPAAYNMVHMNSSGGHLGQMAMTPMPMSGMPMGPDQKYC
HSP90 refold inh: HSP90 inhibitors, primary screen, cell lysate, luminescence. 290,000 compounds, 0.91% hits. AID 1789, 2009. inhibition, % at 5.6 µM. Rabbit reticulocyte lysate, luciferase refolding luminescence, 3 h. Heat shock protein HSP 90 (rabbit reticulocyte lysate; luciferase refolding);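 active = inhibition above the screen-wide mean plus 3 SD, computed separately per campaign, cut at about 16% in these data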;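 note: 0% = DMSO wells and 100% = 60 µM geldanamycin wells; inhibitors lower the luminescence because luciferase stays unfolded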
HSF1 activator: HSF-1 activators, primary screen, NIH3T3-HGL cells, MG132 stress, luminescence, single point | 300,000 compounds, 1.7% hits | activation, % at 9 µM | NIH3T3-HGL HSF-1 luciferase reporter, 8 h; 100% = twice DMSO control signal;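 active = mean replicate activation of at least 50% with a set share of replicates each reaching 50%; inconclusive = only one of those two conditions met; inactive = mean below 50% and too few replicates reaching it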;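 note: 0% = median of the neutral control wells and 100% = twice that signal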
HSF1 inh: HSF1 inhibitors in luciferase reporter cells, primary screen, cell-based, NIH3T3, luminescence | NIH3T3-HGL HSE-luciferase, MG132-induced, luminescence 8 h; hits give low values | activity change, negative = inhibition, % at 7.5 µM (by protocol) | 300,000 compounds, 0.77% hits | AID 2098, 2009;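 active = more than half of replicate wells show activity change below -50%, luminescence cut by over half; inconclusive = some wells, but at most half, below -50%; inactive = no replicate well below -50%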;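 note: luciferase reports HSF-1 transcriptional activity via heat shock element; 0% = median of DMSO wells and -100% = zero luminescence signal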
HSP90 confirm: HSP90 inhibitors, confirmation, cell lysate, luminescence. shares compounds with HSP90 refold inh. rabbit reticulocyte lysate, luciferase refolding luminescence, 3 h. inhibition, % at 5.9 µM. 2,300 compounds, 64% hits; in the data active = inhibition above about 18%;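 note: 0% = vehicle wells and 100% = reference inhibitor wells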
FLuc counter: firefly luciferase inhibitors, HSP90 counter-screen, confirmation, artefact control for HSP90 inhibitor project, biochemical, luminescence, triplicate; AID 1847, 2009; purified native firefly luciferase; 2,300 compounds, 48% hits; shares compounds with HSP90 refold inh; inhibition, % at 5.9 µM;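 active = inhibition above the mean inhibition of all tested sample wells plus 3 SD, cut at about 10% in these data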;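 note: 0% = DMSO with luciferase and 100% = wells lacking luciferase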
An asterisk follows results filed as active. Compounds with a hit are over-represented: about 3.8% of the library has one in this group of screens.

How did COC(=O)c1ccc(NC(=O)c2cc[n+]([O-])cc2)cc1 do in these assays?
NALP1 inh: 6; p-CIP stab down: -4; HSP90 refold inh: 0; HSF1 activator: 6; HSF1 inh: -4

What do the screens show for `NS(=O)(=O)c1ccc(CCNC(=O)c2cc(-c3ccc(Br)cc3)nc3ccccc23)cc1`?
Hsp70 act: 0; NALP1 inh: 3; p-CIP stab down: 1; HSP90 refold inh: -2; HSF1 activator: 23; HSF1 inh: 0

How did O=C(O)c1ccc(N=NN2CCCCCC2)cc1 do in these assays?
Hsp70 act: 0; NALP1 inh: 10; p-CIP stab down: 5; HSP90 refold inh: 21*; HSF1 activator: -5; HSF1 inh: -5; HSP90 confirm: 42*; FLuc counter: 12*

How did Cc1ccc(C)c(Cn2nnc3c(=O)[nH]c(C4CCCN(C(=O)c5cccs5)C4)nc32)c1 (configuration not stated) do in these assays?
NALP1 inh: 14; p-CIP stab down: -8; HSP90 refold inh: 3; HSF1 activator: 18; HSF1 inh: 10

How did CCc1nnc(N/N=C/c2ccccc2F)n1N do in these assays?
Hsp70 act: 1; NALP1 inh: -15; p-CIP stab down: -3; HSP90 refold inh: 80*; HSF1 activator: 59*; HSF1 inh: 50; HSP90 confirm: -7; FLuc counter: -11

What do the screens show for `COc1ccc(OC)c(Nc2nc(-c3sc(N)nc3C)cs2)c1`?
Hsp70 act: 0; NALP1 inh: 16; p-CIP stab down: 9; HSP90 refold inh: 26*; HSF1 activator: -1; HSF1 inh: -9; HSP90 confirm: 2; FLuc counter: -7

What do the screens show for `O=C(Nc1cccc(O)c1)c1noc2c1CCc1ccccc1-2`?
Hsp70 act: 0; NALP1 inh: 50; p-CIP stab down: -10; HSP90 refold inh: 40*; HSF1 activator: 15; HSF1 inh: 6; HSP90 confirm: 61*; FLuc counter: 54*

Results for Cc1ccc(-c2nnc(Nc3ccccc3)o2)cc1 ?
Hsp70 act: -1; NALP1 inh: 10; p-CIP stab down: -6; HSP90 refold inh: 36*; HSF1 activator: -25; HSF1 inh: -7; HSP90 confirm: 81*; FLuc counter: 71*

How did CCOc1cc(CNC2CCCC2)ccc1OCc1ccccc1Cl do in these assays?
Hsp70 act: 0; NALP1 inh: 16; p-CIP stab down: -2; HSP90 refold inh: 4; HSF1 activator: 9; HSF1 inh: 6

What do the screens show for `c1c2c(cc3sc(N4CCCCC4)nc13)OCO2`?
Hsp70 act: 0; NALP1 inh: -3; p-CIP stab down: -2; HSP90 refold inh: 25*; HSF1 activator: 25; HSF1 inh: 12; HSP90 confirm: 59*; FLuc counter: 52*

How did CCCCc1nc2cc(C(=O)NCc3cc(C)n(C)n3)ccc2o1 do in these assays?
NALP1 inh: -10; p-CIP stab down: 1; HSP90 refold inh: -6; HSF1 activator: 10; HSF1 inh: 10

How did COCCn1c(SCC(=O)Nc2ccc3c(c2)OCCO3)nc2c(c1=O)SC(C)C2 (configuration not stated) do in these assays?
Hsp70 act: 0; NALP1 inh: 10; p-CIP stab down: -20; HSP90 refold inh: -4

How did Oc1ccccc1/C=N/NC(=S)NC1CC2CCC1C2 (configuration not stated) do in these assays?
NALP1 inh: 24; p-CIP stab down: -1; HSP90 refold inh: 1; HSF1 activator: 34; HSF1 inh: 9

How did c1ccc(Nc2ccccn2)nc1 do in these assays?
p-CIP stab down: -8; HSP90 refold inh: 25*; HSP90 confirm: 1; FLuc counter: -2

What do the screens show for `Cc1cccc(C(=O)NNC(=O)c2cccc(C)c2)c1`?
Hsp70 act: 0; NALP1 inh: 24; p-CIP stab down: -8; HSP90 refold inh: -1; HSF1 activator: 12; HSF1 inh: -3

How did COc1cccc(-c2nc3ccccc3s2)c1O do in these assays?
Hsp70 act: 0; NALP1 inh: 17; p-CIP stab down: -3; HSP90 refold inh: 17*; HSF1 activator: 90*; HSF1 inh: 39; HSP90 confirm: 38*; FLuc counter: 32*

What do the screens show for `O=C(O)c1cc(N/N=C/c2c[nH]c3ccccc23)ccc1Cl`?
NALP1 inh: 0; p-CIP stab down: -19; HSP90 refold inh: 40*; HSF1 activator: -10; HSF1 inh: -4; HSP90 confirm: 38*; FLuc counter: -10

How did Cc1c(C)c2ccc(OCC(=O)Nc3nccs3)cc2oc1=O do in these assays?
NALP1 inh: 19; p-CIP stab down: -11; HSP90 refold inh: 58*; HSF1 activator: 5; HSF1 inh: 3; HSP90 confirm: 73*; FLuc counter: 56*

Results for Cc1ccc(S(=O)(=O)Nc2ccc3c(c2)OCCO3)cc1 ?
Hsp70 act: 0; NALP1 inh: -17; p-CIP stab down: -2; HSP90 refold inh: 2; HSF1 activator: 6; HSF1 inh: -2

Results for COc1cccc(NC(=O)c2ccncc2)c1 ?
Hsp70 act: 0; NALP1 inh: 21; p-CIP stab down: -22; HSP90 refold inh: -2; HSF1 activator: 2; HSF1 inh: 2

Results for Cc1cc(/C=c2\sc3nc4ccccc4n3c2=O)c(C)n1-c1ccc(C(=O)O)cc1 ?
Hsp70 act: 0; NALP1 inh: 3; p-CIP stab down: -19; HSP90 refold inh: -1; HSF1 activator: 9; HSF1 inh: -13

What do the screens show for `COc1ccc(C(=O)/C=C/c2ccccc2F)c(OC(=O)c2ccc([N+](=O)[O-])cc2)c1`?
Hsp70 act: 0; NALP1 inh: -5; p-CIP stab down: 1; HSP90 refold inh: 18*; HSF1 activator: 2; HSF1 inh: 8; HSP90 confirm: 37*; FLuc counter: -22

What do the screens show for `O=[N+]([O-])c1ccc(O)c(C=Nc2cccc3ccccc23)c1`?
NALP1 inh: -11; p-CIP stab down: 3; HSP90 refold inh: 8; HSF1 activator: 5; HSF1 inh: 1

Results for CCOc1cccc(C(=O)Nc2ccc3c(c2)OCCO3)c1 ?
NALP1 inh: 18; p-CIP stab down: -1; HSP90 refold inh: 19*; HSF1 activator: 37; HSF1 inh: 18; HSP90 confirm: 45*; FLuc counter: 27*

Screening results (PubChem)
